Measurements as given in PubChem BioAssay (NCI).
Where “and” joins values, the source holds several entries; their conditions need not be identical. Equal values may be shown once. The panel holds about 83,000 compounds, 20% with a hit somewhere; the sample as a whole holds those more often.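 Interpretation: 100, growth as untreated; towards 0, rising growth inhibition; 0, no net growth; 0 to -100, cell death. Compounds scoring below 10 were considered active.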 Values without a mark were called inactive. Calls of active or inactive are those of the source.

tested on: HL-60(TB) leukemia; assay: NCI-60 one-dose screen, 48 h (100 = growth as untreated, 0 = no growth, -100 = all killed); conditions: 10 µM unless noted

Row | Compound | growth
1 | C[C@@H]1[C@H]2[C@H](C=C3[C@@H]4CC[C@H]5Cc6nc7c(nc6C[C@]5(C)[C@H]4C[C@@H](O)[C@@]32C)C[C@@H]2CC[C@H]3C4=C[C@@H]5O[C@@]6(CC[C@](C)(CO)O6)[C@@H](C)[C@@]5(O)[C@@]4(C)[C@H](O)C[C@@H]3[C@@]2(C)C7)O[C@]12CCC(C)(C)O2 | 4.6% (active)
2 | O=C(/C=C/C=C/c1ccccc1)c1ccco1 | -38.2% (active)
3 | C[C@]12C[C@H]1CC[C@]1(C)[C@@H]2CC[C@@]23C[C@H](CC[C@H]21)[C@@](O)(CO)C3 | 103%
4 | OC(COc1cccc2ccccc12)CN1CCN(c2ccc(Cl)cc2)CC1 (centres undefined) | 55.5% and 75.2%
